Laboratory results as given in PubChem BioAssay (EPA / NIEHS).
Inconclusive results are not listed. Activity calls are given as the source filed them. How the source made its calls, unless noted: active means hit-call score of the fitted dose curve at least 0.9, where 1 is the maximum; inactive means score below 0.9.

Assays:
[1] = ATG_PBREM_CIS: Attagene CIS-FACTORIAL HepG2 Assay for human Phenobarbital-responsive Enhancer Module (PBREM) (AID 2282955); conditions: HepG2 PBREM cis-reporter, Attagene multiplexed transcription; actives raise or lower the signal
Method in brief: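 Reporter mRNA read by RT-PCR, 6-FAM primer extension, HpaI digestion and capillary electrophoresis. Transfected HepG2 cells, 24 h compound exposure. Gain or loss of signal fitted bidirectionally relative to DMSO baseline.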

[2] = ATG_PXRE_CIS: Attagene CIS-FACTORIAL HepG2 Assay for human Pregnane X Receptor Element (PXRE) (AID 2282957); conditions: HepG2 Attagene CIS-FACTORIAL PXRE reporter, mRNA; actives raise or lower the signal
Method in brief: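 HepG2 cells transiently transfected with cis-element-driven multiplexed reporter units; after 24 h chemical exposure, reporter mRNA measured by RT-PCR, 6-FAM labelling, HpaI digestion and capillary electrophoresis. Bidirectional fitting relative to DMSO.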

[3] = ATG_PPRE_CIS: Attagene CIS-FACTORIAL HepG2 Assay for human Peroxisome Proliferator-activated Response Element (PPRE) (AID 2282958); conditions: HepG2 PPRE cis-element reporter, Attagene transcription factor profiling; actives raise or lower the signal
Method in brief: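 Read-out: fluorescent reporter mRNA fragments resolved by capillary electrophoresis after RT-PCR. HepG2 cells carried transiently transfected PPRE-driven cis reporter constructs and were dosed for 24 h; gain or loss of signal fitted relative to DMSO.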

[4] = ATG_RORE_CIS: Attagene CIS-FACTORIAL HepG2 Assay for human RAR-related Orphan Receptor Element (RORE) (AID 2282959); conditions: HepG2 Attagene cis-factorial RORE reporter, mRNA; actives raise or lower the signal
Method in brief: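 Readout: fluorescent reporter mRNA by RT-PCR plus capillary electrophoresis, 24 h after dosing transfected HepG2 cells. Endogenous transcription factor activity on a cis promoter element is measured. Gain or loss of signal fitted against DMSO.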

[5] = ATG_Sox_CIS: Attagene CIS-FACTORIAL HepG2 Assay for human SRY-box transcription factor (SOX) (AID 2282960); conditions: HepG2 Attagene cis-factorial SOX reporter, mRNA; actives raise or lower the signal
Method in brief: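 Read-out: fluorescent RT-PCR products of SOX1-linked reporter transcripts resolved by capillary electrophoresis, fitted bidirectionally against DMSO. Transiently transfected HepG2 cells, 24 h after chemical exposure, endogenous transcription factor activity.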

[6] = biological target: Transcription factor Sp1 (Homo sapiens) (UniProt P08047); assay: ATG_Sp1_CIS: Attagene CIS-FACTORIAL HepG2 Assay for human Specificity Protein 1 (Sp1) (AID 2282961); conditions: HepG2 Sp1 cis-reporter transcription, actives raise or lower the signal
Method in brief: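 Read-out: fluorescence of 6-FAM-labeled, HpaI-digested RT-PCR products separated by capillary electrophoresis. HepG2 cells carried transfected cis-element reporter units and were exposed to chemicals for 24 h; gain or loss of signal fitted relative to DMSO.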

[7] = ATG_SREBP_CIS: Attagene CIS-FACTORIAL HepG2 Assay for human Sterol Regulatory Element Binding (SREBP) (AID 2282962); conditions: HepG2 Attagene cis-factorial SREBP reporter, mRNA; actives raise or lower the signal
Method in brief: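 HepG2 cells transiently transfected with multiplexed cis-promoter reporter units sensing endogenous transcription factors; reporter mRNA measured 24 h after dosing by RT-PCR, 6-FAM labeling, HpaI digestion and capillary electrophoresis. Bidirectional fit versus DMSO.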

[8] = ATG_TAL_CIS: Attagene CIS-FACTORIAL HepG2 Assay for human TAL Basal Promoter (AID 2282966); conditions: HepG2 Attagene cis-factorial TAL promoter reporter; actives raise or lower the signal;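 further: background control endpoint measuring basal TAL promoter reporter mRNA not a specific factor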
Method in brief: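 HepG2 cells transiently transfected with multiplexed cis-promoter reporter units, dosed 24 h. Reporter mRNA quantified by RT-PCR, 6-FAM labelling, HpaI digestion and capillary electrophoresis; TAL basal promoter serves as background control, fitted bidirectionally versus DMSO.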

[9] = ATG_TGFb_CIS: Attagene CIS-FACTORIAL HepG2 Assay for human Transforming Growth Factor (TGF) (AID 2282967); conditions: HepG2 Attagene CIS TGFb reporter, mRNA transcription; actives raise or lower the signal
Method in brief: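 Endogenous TGFB1-linked transcription factor activity read as reporter mRNA via RT-PCR and capillary electrophoresis, 24 h after dosing transiently transfected HepG2 cells. Gain or loss of signal fitted relative to DMSO.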

[10] = biological target: X-box-binding protein 1 (Homo sapiens) (UniProt P17861); assay: ATG_Xbp1_CIS: Attagene CIS-FACTORIAL HepG2 Assay for human X-box Binding Protein 1 (XBP1) (AID 2282972); conditions: HepG2 XBP1 cis-element reporter, Attagene multiplex; actives raise or lower the signal
Method in brief: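 HepG2 cells transiently transfected with multiple cis-element reporter units report endogenous TF activity; 24 h exposure, then reporter mRNA measured by RT-PCR, 6-FAM labelling, HpaI digestion and capillary electrophoresis. Bidirectional fitting versus DMSO.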

[11] = ATG_GAL4_TRANS: Attagene TRANS-FACTORIAL HepG2 Assay for GAL4 (Internal Marker) (AID 2282976; active means hit-call score of the fitted dose curve at least 0.9, where 1 is the maximum); conditions: HepG2 Attagene TRANS GAL4 internal marker reporter
Method in brief: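 Background-control readout: GAL4-UAS reporter transcript in transiently transfected HepG2 cells after 24 h compound exposure. Measured by RT-PCR, 6-FAM primer extension, HpaI digest and capillary electrophoresis; gain-of-signal fit versus DMSO.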

[12] = biological target: Signal transducer and activator of transcription 3 (Homo sapiens) (UniProt P40763); assay: ATG_STAT3_CIS: Attagene CIS-FACTORIAL HepG2 Assay for human Signal Transducer and Activator of Transcription 3 (STAT3) (AID 2282963); conditions: HepG2, Attagene cis-factorial STAT3 reporter transcription; actives raise or lower the signal
Method in brief: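 Transcript-level reporter assay. HepG2 transient MRTU transfection, 24 h exposure, fluorescence detection after RT-PCR and CE; DMSO baseline.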

[13] = ATG_TA_CIS: Attagene CIS-FACTORIAL HepG2 Assay for human TA Basal Promoter (AID 2282964); conditions: HepG2 Attagene CIS-factorial TA basal promoter reporter; actives raise or lower the signal
Method in brief: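 Background-control readout: TA basal promoter reporter mRNA, fitted in both directions relative to DMSO. Measured by RT-PCR and capillary electrophoresis 24 hours after treating HepG2 human liver cells transiently carrying multiplexed cis-regulated reporter constructs.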

[14] = ATG_TCF_b_cat_CIS: Attagene CIS-FACTORIAL HepG2 Assay for human T-Cell-Factor with beta-catenin (TCF/b-cat) (AID 2282965); conditions: HepG2 TCF/beta-catenin cis-reporter transcription, actives raise or lower the signal
Method in brief: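 Using capillary electrophoresis as the read-out, labelled reporter cDNA fragments from transiently transfected HepG2 were sized and quantified. Exposure lasted 24 hours; activity in either direction was referenced to DMSO.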

[15] = ATG_VDRE_CIS: Attagene CIS-FACTORIAL HepG2 Assay for human Vitamin D Receptor Element (VDRE) (AID 2282968); conditions: HepG2 VDRE cis-reporter transcription, actives raise or lower the signal
Method in brief: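 RT-PCR/CE readout of reporter mRNA; HepG2, transient transfection, 24 h dosing; DMSO baseline; bidirectional analysis.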

[16] = biological target: Estrogen receptor (Homo sapiens) (UniProt P03372); assay: ATG_ERa_TRANS: Attagene TRANS-FACTORIAL HepG2 Assay for human Estrogen Receptor alpha (ERa) (AID 2282970; active means hit-call score of the fitted dose curve at least 0.9, where 1 is the maximum); conditions: HepG2 Attagene TRANS ERa GAL4 reporter, mRNA
Method in brief: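 HepG2 cells transiently transfected with multiplexed GAL4-UAS reporter units read out chimeric NR-Gal4 activity. After 24 h compound exposure, reporter mRNA was quantified by RT-PCR, 6-FAM labeling, HpaI digestion and capillary electrophoresis, relative to DMSO.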

[17] = biological target: Nuclear receptor subfamily 1 group I member 3 (Homo sapiens) (UniProt Q14994); assay: ATG_CAR_TRANS: Attagene TRANS-FACTORIAL HepG2 Assay for human Constitutive Androstane Receptor (CAR) (AID 2282969; active means hit-call score of the fitted dose curve at least 0.9, where 1 is the maximum;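 further: activators raise reporter mRNA above DMSO so AC50 marks induction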); conditions: HepG2 Attagene TRANS-FACTORIAL CAR reporter
Method in brief: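 HepG2 cells transiently transfected with multiplexed GAL4-UAS reporter units expressing chimeric NR-Gal4 proteins; compound exposure 24 h. Reporter mRNA measured by RT-PCR, 6-FAM labelling, HpaI digestion and capillary electrophoresis; gain-of-signal fitted against DMSO baseline.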

[18] = ATG_M_19_TRANS: Attagene TRANS-FACTORIAL HepG2 Assay for M19 Transcription Factor (Internal Marker) (AID 2282974; active means hit-call score of the fitted dose curve at least 0.9, where 1 is the maximum); conditions: HepG2 Attagene TRANS-FACTORIAL M19 internal marker reporter
Method in brief: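 24 h chemical exposure of transiently transfected HepG2 (MRTU library). RNA → oligo(dT) RT → PCR → 6-FAM labelling → HpaI cut → CE fluorescence. Positive-direction fit vs DMSO baseline; background internal-marker readout.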

[19] = biological target: Paired box protein Pax-6 (Homo sapiens) (UniProt P26367); assay: ATG_Pax6_CIS: Attagene CIS-FACTORIAL HepG2 Assay for human Paired Box 6 (PAX6) (AID 2282956); conditions: HepG2 CIS-FACTORIAL PAX6 reporter transcription, RNA readout; actives raise or lower the signal
Method in brief: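 HepG2 cells transiently transfected with cis-promoter-driven multiplexed reporter units sensing endogenous transcription factor activity; 24 h chemical exposure. Reporter mRNA quantified by RT-PCR, 6-FAM labelling, HpaI digestion and capillary electrophoresis; bidirectional fit versus DMSO baseline.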

[20] = biological target: Steroid hormone receptor ERR1 (Homo sapiens) (UniProt P11474); assay: ATG_ERRa_TRANS: Attagene TRANS-FACTORIAL HepG2 Assay for human Estrogen-Related Receptor alpha (ERRa) (AID 2282971; active means hit-call score of the fitted dose curve at least 0.9, where 1 is the maximum); conditions: HepG2 Attagene TRANS reporter, ERRa transactivation
Method in brief: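 HepG2 cells transiently transfected with GAL4-UAS reporter units and chimeric NR-Gal4 constructs; after 24 hour compound incubation, reporter mRNA quantified by RT-PCR, fluorescent labelling and capillary electrophoresis, gain of signal versus DMSO.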

Measured: AC50

Sequence of Estrogen receptor (Homo sapiens) (P03372 whole entry, looked up, the tested form may be a part): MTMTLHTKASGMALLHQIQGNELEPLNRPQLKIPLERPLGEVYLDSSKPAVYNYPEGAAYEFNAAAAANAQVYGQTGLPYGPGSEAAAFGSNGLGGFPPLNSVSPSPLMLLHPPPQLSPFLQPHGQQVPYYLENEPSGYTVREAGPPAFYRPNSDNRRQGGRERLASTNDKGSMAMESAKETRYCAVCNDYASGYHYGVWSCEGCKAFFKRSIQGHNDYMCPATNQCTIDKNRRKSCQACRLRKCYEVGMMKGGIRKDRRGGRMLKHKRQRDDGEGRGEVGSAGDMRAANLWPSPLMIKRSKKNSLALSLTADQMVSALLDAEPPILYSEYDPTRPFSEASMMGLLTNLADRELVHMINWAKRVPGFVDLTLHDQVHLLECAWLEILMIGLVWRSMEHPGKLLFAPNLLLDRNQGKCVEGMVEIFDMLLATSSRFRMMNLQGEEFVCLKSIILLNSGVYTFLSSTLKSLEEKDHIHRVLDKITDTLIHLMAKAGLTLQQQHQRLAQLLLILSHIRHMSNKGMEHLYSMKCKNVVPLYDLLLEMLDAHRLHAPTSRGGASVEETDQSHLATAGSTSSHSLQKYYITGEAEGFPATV
Sequence of Transcription factor Sp1 (Homo sapiens) (P08047 whole entry, looked up): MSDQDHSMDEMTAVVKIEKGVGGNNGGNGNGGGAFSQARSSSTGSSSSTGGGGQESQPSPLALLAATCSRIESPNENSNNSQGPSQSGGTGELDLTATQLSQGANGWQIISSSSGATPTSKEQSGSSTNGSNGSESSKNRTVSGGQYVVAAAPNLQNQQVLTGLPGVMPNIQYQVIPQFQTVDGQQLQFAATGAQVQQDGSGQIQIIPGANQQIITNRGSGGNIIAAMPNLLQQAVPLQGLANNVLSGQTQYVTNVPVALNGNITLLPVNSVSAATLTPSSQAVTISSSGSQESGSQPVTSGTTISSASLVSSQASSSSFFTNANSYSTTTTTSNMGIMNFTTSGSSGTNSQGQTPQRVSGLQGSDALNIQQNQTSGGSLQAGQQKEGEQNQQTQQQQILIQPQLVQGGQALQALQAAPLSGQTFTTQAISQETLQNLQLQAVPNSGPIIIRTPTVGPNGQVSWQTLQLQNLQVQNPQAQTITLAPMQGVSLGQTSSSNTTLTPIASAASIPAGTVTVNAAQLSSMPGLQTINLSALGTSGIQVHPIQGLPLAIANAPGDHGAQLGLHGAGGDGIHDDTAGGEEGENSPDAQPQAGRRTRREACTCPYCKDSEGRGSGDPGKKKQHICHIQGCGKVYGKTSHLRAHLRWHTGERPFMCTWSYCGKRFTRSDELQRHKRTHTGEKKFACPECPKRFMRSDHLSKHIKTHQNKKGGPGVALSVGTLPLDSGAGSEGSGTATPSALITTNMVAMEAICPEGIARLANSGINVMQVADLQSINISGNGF
Sequence of Paired box protein Pax-6 (Homo sapiens) (P26367 whole entry, looked up): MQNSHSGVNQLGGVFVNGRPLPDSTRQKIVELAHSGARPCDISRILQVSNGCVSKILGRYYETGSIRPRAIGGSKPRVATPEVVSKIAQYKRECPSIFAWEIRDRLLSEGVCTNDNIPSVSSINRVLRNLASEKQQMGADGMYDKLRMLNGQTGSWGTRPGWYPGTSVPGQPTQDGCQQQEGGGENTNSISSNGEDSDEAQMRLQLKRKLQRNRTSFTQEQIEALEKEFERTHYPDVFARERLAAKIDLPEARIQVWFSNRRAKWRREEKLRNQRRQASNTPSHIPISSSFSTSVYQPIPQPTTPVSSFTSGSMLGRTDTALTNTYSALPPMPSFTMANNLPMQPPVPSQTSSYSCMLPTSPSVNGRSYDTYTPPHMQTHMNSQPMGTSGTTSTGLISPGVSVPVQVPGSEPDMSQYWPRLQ
Sequence of X-box-binding protein 1 (Homo sapiens) (P17861 whole entry, looked up): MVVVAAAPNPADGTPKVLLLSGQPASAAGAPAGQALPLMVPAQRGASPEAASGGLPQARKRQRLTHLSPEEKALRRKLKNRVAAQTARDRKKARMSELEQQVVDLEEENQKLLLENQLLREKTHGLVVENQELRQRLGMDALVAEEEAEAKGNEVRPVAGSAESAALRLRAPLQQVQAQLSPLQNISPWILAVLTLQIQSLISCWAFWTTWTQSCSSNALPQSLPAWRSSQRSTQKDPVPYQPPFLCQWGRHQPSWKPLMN
Sequence of Signal transducer and activator of transcription 3 (Homo sapiens) (P40763 whole entry, looked up): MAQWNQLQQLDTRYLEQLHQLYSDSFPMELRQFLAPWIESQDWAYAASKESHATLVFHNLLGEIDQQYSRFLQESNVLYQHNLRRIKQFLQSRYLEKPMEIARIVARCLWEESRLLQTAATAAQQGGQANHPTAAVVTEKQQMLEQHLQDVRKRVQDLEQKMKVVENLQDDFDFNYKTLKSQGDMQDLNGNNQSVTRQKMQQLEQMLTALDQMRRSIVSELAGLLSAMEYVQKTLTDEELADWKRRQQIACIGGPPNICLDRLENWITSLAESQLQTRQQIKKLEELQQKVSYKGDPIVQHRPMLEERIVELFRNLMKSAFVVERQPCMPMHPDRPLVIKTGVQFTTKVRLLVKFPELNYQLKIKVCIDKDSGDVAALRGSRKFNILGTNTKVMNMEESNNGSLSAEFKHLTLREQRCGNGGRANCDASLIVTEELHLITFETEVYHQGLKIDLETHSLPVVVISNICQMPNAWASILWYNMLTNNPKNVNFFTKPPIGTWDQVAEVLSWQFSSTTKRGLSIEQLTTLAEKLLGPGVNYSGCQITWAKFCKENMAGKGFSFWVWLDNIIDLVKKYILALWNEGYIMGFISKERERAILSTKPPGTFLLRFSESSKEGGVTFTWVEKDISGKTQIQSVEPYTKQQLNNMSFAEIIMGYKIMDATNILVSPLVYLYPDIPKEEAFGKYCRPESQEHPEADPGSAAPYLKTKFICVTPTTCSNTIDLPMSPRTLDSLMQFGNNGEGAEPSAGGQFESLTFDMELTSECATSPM
Sequence of Nuclear receptor subfamily 1 group I member 3 (Homo sapiens) (Q14994 whole entry, looked up, the tested form may be a part): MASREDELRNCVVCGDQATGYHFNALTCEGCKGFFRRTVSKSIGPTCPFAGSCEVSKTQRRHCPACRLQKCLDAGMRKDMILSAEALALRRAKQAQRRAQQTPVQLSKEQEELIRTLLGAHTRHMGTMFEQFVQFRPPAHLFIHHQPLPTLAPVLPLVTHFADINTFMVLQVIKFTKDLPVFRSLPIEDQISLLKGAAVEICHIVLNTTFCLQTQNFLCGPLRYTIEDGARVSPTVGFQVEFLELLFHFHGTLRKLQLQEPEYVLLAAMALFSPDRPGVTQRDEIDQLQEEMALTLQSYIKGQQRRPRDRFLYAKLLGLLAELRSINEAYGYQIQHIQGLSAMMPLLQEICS
Sequence of Steroid hormone receptor ERR1 (Homo sapiens) (P11474 whole entry, looked up, the tested form may be a part): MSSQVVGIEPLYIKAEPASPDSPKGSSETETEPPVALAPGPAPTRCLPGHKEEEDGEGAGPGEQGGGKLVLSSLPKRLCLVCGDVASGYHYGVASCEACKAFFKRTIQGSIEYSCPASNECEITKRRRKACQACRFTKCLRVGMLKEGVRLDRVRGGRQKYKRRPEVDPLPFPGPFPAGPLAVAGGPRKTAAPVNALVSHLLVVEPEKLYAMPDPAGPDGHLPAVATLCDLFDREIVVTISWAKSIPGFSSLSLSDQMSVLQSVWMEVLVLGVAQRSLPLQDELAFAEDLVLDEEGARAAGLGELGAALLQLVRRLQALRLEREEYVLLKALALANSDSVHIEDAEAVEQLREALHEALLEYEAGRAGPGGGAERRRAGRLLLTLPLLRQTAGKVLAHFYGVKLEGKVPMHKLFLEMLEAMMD

CC(C)c1cccc(C(C)C)c1N
active: [2] 29.5 µM
inactive: [1] | [3] | [4] | [5] | [6] | [7] | [8] | [9] | [10] | [11]

Oc1ccc(/C=C/c2cc(O)cc(O)c2)cc1
active: [1] 100 µM | [3] 100 µM | [7] 26.9 µM | [13] 137 µM | [14] 27.3 µM | [16] 6 µM
not listed: [17] | [18] | [19] | [20]
inactive: all other assays above

CCOC(=O)c1ccccc1C
inactive: [1] | [2] | [4] | [5] | [6] | [7] | [12] | [14] | [8] | [9] | [10]

CC(CC=O)CC(C)(C)C (stereo not given)
not listed: [2] | [9] | [19] | [20]
inactive: all other assays above

O=C(O)C1CCC(C(=O)O)CC1 (stereo not given)
not listed: [3] | [11] | [17] | [18] | [19] | [20]
inactive: all other assays above

N#CC1(N)CCCCC1
not listed: [3] | [9] | [11] | [15] | [16] | [17] | [19] | [20]
inactive: all other assays above

CCOC(=O)c1ccc(C)cc1
active: [2] 56.8 µM
not listed: [1] | [11] | [17] | [18]
inactive: all other assays above

O=C(Cl)c1ccc(C(=O)Cl)cc1
not listed: [1] | [20]
inactive: all other assays above

CCOC(=O)C1=NN(c2ccc(Cl)cc2Cl)C(C)(C(=O)OCC)C1 (stereo not given)
active: [2] 9.36 µM
not listed: [1] | [16] | [17] | [18]
inactive: all other assays above
